Tau fibril ThT – qHTS for Inhibitors of Tau Fibril Formation, Thioflavin T Binding. Microtubule-associated protein tau (Homo sapiens), P10636. recombinant tau K18 P301L, heparin-induced fibrillization, ThT fluorescence. Potency, µM (series often up to 57.4 µM), actives largely listed as inhibitors. 270,000 tested, 2.1% active. AID 1460, 2008; also: nearly all actives have a fitted effect of over 55% in size
Target sequence (P10636 561-689 P618L limits assumed): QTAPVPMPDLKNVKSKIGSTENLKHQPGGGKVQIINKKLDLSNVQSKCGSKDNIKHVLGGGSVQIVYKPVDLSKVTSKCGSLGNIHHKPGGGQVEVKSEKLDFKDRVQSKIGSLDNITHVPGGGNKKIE
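Fibril formation assay: tau K18 P301L at 15 uM with trace Alexa 594 label, heparin inducer 20 uM, pH 7 sodium acetate buffer, 37 C for 6 hr; endpoint ThT signal.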
Sfp inh – qHTS Assay for Inhibitors of Bacillus subtilis Sfp phosphopantetheinyl transferase (PPTase); 4'-phosphopantetheinyl transferase ffp (Bacillus subtilis), Q9F4F7; Biochemical Sfp PPTase activity, qHTS; Potency, µM, usual class: inhibitors; 310,000 tested, 3.5% active;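 also: the enzyme is Sfp with the accession as filed and its product quenches rhodamine fluorescence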
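After 15 min at room temperature with compound, 15 nM Sfp received 5 uM rhodamine-CoA plus 12.5 uM BHQ-2-ybbR (50 mM Hepes pH 7.6, 10 mM MgCl2). Rate came from the fluorescence difference over 30 min, ex 525/em 598 nm.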
Tau fluor counter – Counterscreen qHTS for Inhibitors of Tau Fibril Formation, Fluorescence Polarization; AID 1463, 2008; Potency, µM (series often up to 57.7 µM); 280,000 tested, 0.93% active; tau K18 P301L (four-repeat tau fragment) Alexa594 fluorescence, heparin fibrillization; also: nearly all actives have a fitted effect of over 55% in size
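Human K18 P301L tau (15 uM unlabeled plus 0.24 uM Alexa 594-labeled, final) in 100 mM sodium acetate pH 7 was mixed with compound and 20 uM heparin and incubated 6 hr at 37 C.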
Tau fibril FP – qHTS for Inhibitors of Tau Fibril Formation, Fluorescence Polarization; Microtubule-associated protein tau (Homo sapiens), P10636; K18 P301L tau heparin fibrillization, Alexa594 FP, 6 h; Potency, µM (titrated, usually from 57.7 µM), usual class: inhibitors; 280,000 tested, 0.39% active; AID 1468, 2008; also: nearly all actives have a fitted effect of over 55% in size
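Read-out: fluorescence polarization of Alexa 594-labeled tau (0.24 uM), 555 nm excitation, 632 nm emission. Mixtures held 15 uM unlabeled K18 P301L, compound and 20 uM heparin, pH 7 acetate buffer, incubated 6 hr at 37 C.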
G9a block – qHTS Assay for Inhibitors of Histone Lysine Methyltransferase G9a; Histone-lysine N-methyltransferase EHMT2 (Homo sapiens), Q96KQ7; G9a H3K9 monomethylation, AlphaScreen, 2 h; Potency, µM (series often up to 102 µM), usual class: inhibitors; 350,000 tested, 8.8% active; also: nearly all actives have a fitted effect of over 75% in size
Target sequence (Q96KQ7 913-1193 limits assumed): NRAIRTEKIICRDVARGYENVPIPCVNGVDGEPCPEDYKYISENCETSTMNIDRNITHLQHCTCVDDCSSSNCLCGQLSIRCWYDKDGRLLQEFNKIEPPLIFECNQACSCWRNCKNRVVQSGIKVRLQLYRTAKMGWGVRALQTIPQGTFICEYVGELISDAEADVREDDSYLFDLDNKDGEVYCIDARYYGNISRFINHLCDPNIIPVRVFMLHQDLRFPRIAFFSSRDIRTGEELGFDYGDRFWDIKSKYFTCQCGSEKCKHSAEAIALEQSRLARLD
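Compounds were preincubated with 20 nM G9a for 15 min, after which biotinylated H3K9 peptide (500 nM) and SAM (20 uM) started a 2 h room-temperature reaction. Monomethylated product was quantified by antibody-based AlphaScreen chemiluminescence.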
FBPA coupling cs – qHTS Assay for Inhibitors of Fructose-1,6-bisphosphate Aldolase from Giardia Lamblia: Coupling assay counterscreen. coupling enzyme system counterscreen, AmpLite Red fluorescence. activity change, negative = inhibition, % at 58.2 µM, hits read low. 290,000 tested, 0.67% active. AID 2472, 2010; in the data active = activity change below about -30%
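Final compound at 57.5 uM, incubated 10 min at RT with coupling enzyme reagent (glyceraldehyde-3-phosphate), then 20 min with substrate and AmpLite Red detection. Fluorescence read at 525/598 nm; tests interference with the coupling assay, not aldolase inhibition.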
A number is an active result; – = inactive; ? = inconclusive; · = not tested or not shown; [ ] = dose if it differs, or a comment. Only some compounds are listed: those with a hit (about 11% of all), similar ones and a draw of the others. Unless noted, calls follow the shape of the dose curve; as a rule, active = well fitted curve in the direction sought with a large enough effect; inconclusive = small, poorly fitted or top-dose-only effect, or another doubt; inactive = no such curve, though single readings can be large; an effect the other way counts as inactive or inconclusive.

SMILES	Tau fibril ThT	Sfp inh	Tau fluor counter	Tau fibril FP	G9a block	FBPA coupling cs
Cc1ccc(S(=O)(=O)n2nc(C)c(S(=O)(=O)N3CCOCC3)c2C)cc1	·	–	·	·	35.5µM	–
Cc1ccc(C(=O)Nc2ccc(C(=O)N/N=C/c3cccnc3)cc2)cc1	·	–	·	·	79.4µM	–
COc1ccc(C(CC(=O)NC(C)c2ccc(-c3ccccc3)cc2)NC(C)=O)cc1 (stereo unspecified)	·	–	·	·	–	–
CC1CN(CC(O)COC(c2ccccc2)c2ccccc2)CC(C)O1 (stereo unspecified)	–	?	–	–	35µM	–
CC(=O)N1c2ccc(S(=O)(=O)N3CCCCCC3)cc2CC1C(=O)NC(C)C (stereo unspecified)	–	·	–	–	?	·
COc1cc(Cl)c(C)cc1NC(=O)CSc1sc2c(O)cc(=O)[nH]c2c1C#N	·	?	·	·	?	–
CSCCC(NC(=O)c1cc([N+](=O)[O-])ccc1Cl)C(=O)O (stereo unspecified)	–	–	–	–	79µM	–
CCc1cc(OCCCCNCc2ccccc2)ccc1Cl	–	–	–	–	?	–
Cc1ccc(NS(=O)(=O)c2ccc(CCC(=O)NCc3cccnc3)cc2)cc1	–	–	–	–	40µM	–
Cc1ccc(/C=C2\SC(=O)N(CCNC(=O)C3CSC4(C)CCC(=O)N34)C2=O)cc1 (stereo unspecified)	·	·	·	·	35.5µM	·
CCC(=O)Nc1ccccc1-c1nc2ccccc2n(CC(=O)Nc2ccccc2OC)c1=O	–	·	–	–	–	·
Cn1cc(Cl)c(C(=O)OCC(=O)Nc2ccc(S(N)(=O)=O)cc2)n1	·	–	·	·	–	–
CCCCCn1cc2c(c1-c1ccc(Cl)cc1)c(=O)n(C)c(=O)n2C	?	·	–	–	–	·
COc1ccccc1CNCC(=O)Nc1ccccc1-n1cccc1	–	?	–	–	10µM	–
CN1C(=CC=C2C=C(I)C(=O)C(I)=C2)C(C)(C)c2ccccc21	2.24µM	89.1µM	0.708µM[fluorescent]	?	·	–
Cc1cc(C)c2nc(-c3ccccn3)cc(C(=O)Nc3ccc(S(=O)(=O)Nc4onc(C)c4C)cc3)c2c1	?	35µM	–	–	13µM	–
C=CCN(C(=O)c1csnn1)C(C(=O)NCc1ccc(F)cc1)c1ccccc1 (stereo unspecified)	·	–	·	·	–	–
CCCOC(=O)c1c(NC(=O)C2c3ccccc3Oc3ccccc32)sc2c1CCC(C)C2 (stereo unspecified)	–	·	–	?	–	·
S=c1[nH]nc(-c2ccccc2)n1/N=C/c1cccc(Cl)c1	·	–	·	·	·	–
COc1ccc(Cl)cc1NC(=O)CNCC(c1ccccc1)N(C)C (stereo unspecified)	–	–	–	–	50µM	–
O=C1CC(C(F)(F)C(F)(F)C(F)(F)C(F)F)=Nc2ccccc2N1	–	–	–	–	–	–
CCCCC(=O)Nc1cc(N(C)C)nc2ccccc12	–	–	–	–	–	–
O=c1c(=O)n(Cc2ccc(Cl)cc2)ccn1Cc1ccc(F)cc1	?	·	–	?	–	·
COc1ccc2c(c1)c(C(O)CN1CCN(Cc3ccc4c(c3)OCO4)CC1)c(C)n2C (stereo unspecified)	?	–	?	?	50µM	–
CS(=O)(=O)c1ccc(C(=O)N(Cc2ccccc2)c2ccccc2)cc1	·	–	·	·	45µM	–
SMILES	Tau fibril ThT	Sfp inh	Tau fluor counter	Tau fibril FP	G9a block	FBPA coupling cs
COc1ccc2c(=O)cc(C(=O)O)oc2c1	–	–	–	–	56.2µM	–
COc1cc(C2/C(=C(/O)c3ccc(OCC(C)C)cc3)C(=O)C(=O)N2CCN(C)C)ccc1O (stereo unspecified)	–	–	–	–	25µM	–
CC1(C)CC(N=C2C([N+](=O)[O-])=CC=C3C2=NC2(CCCCC2)N3O)CC(C)(C)N1	?	–	–	?	·	-38.4
CCOC(=O)C1CCCN(CC(=O)Nc2cccc(C(C)=O)c2)C1 (stereo unspecified)	–	?	–	–	18µM	–
CN(C)c1ccc(NC(=O)/C=C/c2c(Cl)cccc2Cl)cc1	?	–	?	–	1.78µM	–
Cn1cccc1/C=N/NC(=O)CNc1ccc2ccccc2c1	?	–	?	–	4µM	–
CC(N1CCOC1=O)S(=O)(=O)c1ccccc1 (stereo unspecified)	–	63µM	–	–	?	–
COc1ccc(C(=O)Nc2ccc(C(=O)N3CCCCC3C)cc2)c(OC)c1OC (stereo unspecified)	·	–	·	·	–	·
CC(/C=C1\SC(=S)N(CCC(=O)Nc2ccccc2O)C1=O)=C\c1ccccc1	·	–	·	·	–	–
COc1ccc(/C=C(\C#N)C(=O)Nc2cc(S(=O)(=O)N3CCOCC3)ccc2N2CCCC2)cc1	?	35µM	?	–	7.9µM	–
CCCC(=O)NC(c1cccs1)c1cc([N+](=O)[O-])c2cccnc2c1O (stereo unspecified)	?	2.5µM	–	–	?	-32
S=c1[nH]nc(Cc2cccs2)n1-c1ccccc1Cl	–	–	–	–	2.2µM	–
COC(=O)C1=C[C@@H](C(=O)OC)C2C3=C(C(=O)[C@]2(CC(C)C)NC(=O)c2ccccc2)[C@H](C)n2c(=O)n(C)c(=O)n2[C@@H]3C1 (stereo partly specified)	·	–	·	·	·	–
CCOC(=O)Cc1cnc(NC(=O)CSc2nc(N)cc(N)n2)s1	–	–	–	–	–	–
COc1ccc(OC)c(NC(=O)CSc2ccc(-c3cccs3)nn2)c1	?	·	–	?	2.8µM	·
Cc1ccc(NS(=O)(=O)c2ccc3[nH]c4c(c3c2)CCCCC4)cc1	–	·	7.9µM[quencher]	–	14µM	·
O=C(CNS(=O)(=O)c1ccccc1)OCC(=O)c1ccc(Br)cc1	·	–	·	·	–	–
COc1ccc(C2CC(=O)c3sc(NC(C)=O)nc3C2)cc1 (stereo unspecified)	?	–	–	–	39.8µM	–
CCOc1ccc(CN2CCC(C(=O)N3CCN(c4ccccc4F)CC3)CC2)cc1OC	–	–	–	–	8.91µM	–
CCOCc1c(C(=O)NC2CCCCCC2)oc2ccccc12	–	–	–	–	–	–
c1ccc2c(c1)OCC(c1nnc3sc(-c4cnccn4)nn13)O2 (stereo unspecified)	?	20µM	–	–	7.94µM	–
CCn1c(N2CCN(S(=O)(=O)c3ccccc3C(F)(F)F)CC2)nc2ccccc21	–	–	–	–	50µM	–
COc1ccc(-c2n[nH]c(=S)n2-c2ccccc2C)cc1OC	·	–	·	·	7.94µM	–
O=C(N/N=C/c1cc([N+](=O)[O-])cc([N+](=O)[O-])c1O)/C(=C\c1cccs1)NC(=O)c1ccccc1	13µM	–	–	–	?	–

Bioassay records from PubChem BioAssay.
